# Data reported in PubChem BioAssay (Tox21).
# “And” between values parts separate entries of the source, which are not always exact repeats. Equal entries are not always repeated. Inconclusive results are not listed. Where a call stands in place of a potency, no number is given. Some compounds were tested as several samples or in several runs, with calls that do not always agree. The source made the active and inactive calls. Unless noted, the call rests on the fitted dose curve; in most records, active means well fitted curve in the direction sought with a large enough effect in the repeat runs; inconclusive means weak or mixed curves; inactive means no such curve, though single readings can be large; an effect the other way counts as inactive or inconclusive.
# How the values were obtained:
# [1] = qHTS assay to identify small molecule antagonists of the thyroid receptor (TR) signaling pathway - cell viability counter screen (AID 743064); further: nearly all actives have a fitted effect of over 50% in size; further: potency means the concentration at half of the fitted maximal effect
# Procedure, shortened: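 Plate GH3.TRE-Luc cells; incubate 4 h at 37 °C; add compound, then T3 to 1 nM final; incubate 23.5 h; add CellTiter-Fluor; incubate 30 min at 37 °C, 5% CO2; read fluorescence.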
# [2] = qHTS assay to identify small molecule antagonists of the thyroid receptor (TR) signaling pathway (AID 743065); further: nearly all actives have a fitted effect of over 55% in size; further: potency means the concentration at half of the fitted maximal effect
# Procedure, shortened: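 GH3.TRE-Luc rat pituitary cells (two TREs driving luciferase) were dosed with compound, then stimulated with 1 nM T3 (final) for 23.5 h at 37 C. ONE-Glo luminescence was the read-out, with CellTiter-Fluor fluorescence as the cytotoxicity counter-screen.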
# [3] = tested on: thyroid hormone receptor (rat, GH3 cells); assay: qHTS assay to identify small molecule agonists of the thyroid receptor (TR) signaling pathway (AID 743066; calls by dose curve)
# [4] = qHTS assay to identify small molecule antagonists of the estrogen receptor alpha (ER-alpha) signaling pathway - cell viability counter screen (AID 743074; calls by dose curve;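 further: HEK293 cells carrying ER-alpha-UAS-bla reporter stimulated with 17beta-estradiol; nearly all actives have a fitted effect of over 45% in size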)
# [5] = qHTS assay to identify small molecule antagonists of the estrogen receptor alpha (ER-alpha) signaling pathway using the BG1 cell line - cell viability counter screen (AID 743081);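 further: compound given together with 17beta-estradiol as the ER stimulus; nearly all actives have a fitted effect of over 45% in size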; further: potency means the concentration at half of the fitted maximal effect
# Aromatase (Homo sapiens) = Aromatase (Homo sapiens) (UniProt P11511); assay: qHTS assay to identify aromatase inhibitors (AID 743083); further: nearly all actives have a fitted effect of over 55% in size; further: potency means the concentration at half of the fitted maximal effect
# Aromatase (Homo sapiens), sequence (P11511 whole entry, looked up): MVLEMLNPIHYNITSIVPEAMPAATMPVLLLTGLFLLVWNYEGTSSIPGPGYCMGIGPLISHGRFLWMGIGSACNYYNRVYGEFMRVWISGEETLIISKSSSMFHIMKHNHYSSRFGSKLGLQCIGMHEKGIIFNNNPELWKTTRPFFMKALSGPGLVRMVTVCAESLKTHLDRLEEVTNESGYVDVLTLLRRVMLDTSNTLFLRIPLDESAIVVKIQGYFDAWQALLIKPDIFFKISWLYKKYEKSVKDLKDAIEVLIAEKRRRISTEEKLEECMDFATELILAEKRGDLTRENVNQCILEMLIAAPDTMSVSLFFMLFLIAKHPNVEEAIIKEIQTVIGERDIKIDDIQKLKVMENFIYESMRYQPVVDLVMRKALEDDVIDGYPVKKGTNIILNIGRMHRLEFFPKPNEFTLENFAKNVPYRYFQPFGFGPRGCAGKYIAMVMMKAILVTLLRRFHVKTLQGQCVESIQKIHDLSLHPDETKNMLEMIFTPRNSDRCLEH
# [6] = biological target: Estrogen receptor (Homo sapiens) (UniProt P03372); assay: qHTS assay to identify small molecule agonists of the estrogen receptor alpha (ER-alpha) signaling pathway (AID 743075; calls by dose curve;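 further: HEK293 GripTite cells with ER-alpha and UAS-driven beta-lactamase reporter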)
# Estrogen receptor (Homo sapiens), sequence (P03372 whole entry, looked up): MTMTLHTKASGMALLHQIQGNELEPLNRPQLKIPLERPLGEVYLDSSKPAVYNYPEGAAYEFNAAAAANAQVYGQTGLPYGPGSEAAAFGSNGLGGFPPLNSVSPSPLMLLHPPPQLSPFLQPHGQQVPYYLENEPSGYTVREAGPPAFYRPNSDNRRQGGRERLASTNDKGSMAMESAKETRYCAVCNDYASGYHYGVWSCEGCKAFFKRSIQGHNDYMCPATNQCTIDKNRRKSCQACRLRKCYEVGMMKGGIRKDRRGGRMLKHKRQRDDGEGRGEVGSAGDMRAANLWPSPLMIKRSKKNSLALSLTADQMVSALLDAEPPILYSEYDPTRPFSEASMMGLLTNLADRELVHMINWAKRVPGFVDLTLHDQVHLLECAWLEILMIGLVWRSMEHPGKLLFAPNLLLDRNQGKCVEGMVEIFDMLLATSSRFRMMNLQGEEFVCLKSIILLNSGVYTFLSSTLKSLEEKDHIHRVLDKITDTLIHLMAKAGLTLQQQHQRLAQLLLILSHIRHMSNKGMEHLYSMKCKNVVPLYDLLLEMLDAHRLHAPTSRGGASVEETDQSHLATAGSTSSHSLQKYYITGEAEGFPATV
# [7] = biological target: Estrogen receptor (Homo sapiens) (UniProt P03372); assay: qHTS assay to identify small molecule agonists of the estrogen receptor alpha (ER-alpha) signaling pathway using the BG1 cell line (AID 743079); further: nearly all actives have a fitted effect of over 20% in size; further: potency means the concentration at half of the fitted maximal effect
# [8] = qHTS assay to identify small molecule antagonists of the estrogen receptor alpha (ER-alpha) signaling pathway using the BG1 cell line (AID 743080; calls by dose curve;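 further: BG1 cells stimulated with 17beta-estradiol alongside compound; series mostly up to about 70 µM; nearly all actives have a fitted effect of over 25% in size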)
# Procedure, shortened: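 Readout is ONE-Glo luminescence, taken 30 min at room temperature after reagent addition, preceded by a CellTiter-Fluor viability read; BG1-Luc-4E2 cells had received compound and 17beta-estradiol for 21.5 h at 37 C.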
# [9] = biological target: Estrogen receptor (Homo sapiens) (UniProt P03372); assay: qHTS assay to identify small molecule antagonists of the estrogen receptor alpha (ER-alpha) signaling pathway (AID 743069; active means well fitted curve in the direction sought with a large enough effect in the signal ratio in the repeat runs, not every such curve was filed as active; the % refers to the signal ratio)
# Procedure, shortened: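 Beta-lactamase FRET fluorescence is read after 2 hr at room temperature with LiveBLAzer B/G substrate. Before that, ER-alpha-bla HEK293 cells sit 4 hr after plating, then receive compound plus 17beta-estradiol and incubate 18 hr at 37C.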
Compound,Potency [1],Potency [2],outcome [3],outcome [4],Potency [5],Potency (Aromatase (Homo sapiens)),Potency [6],Potency [7],outcome [8],outcome [9]
COC(=O)CC(C)=O,inactive,inactive,inactive,inactive,inactive,inactive,–,–,–,–
NCCc1cnc[nH]1,inactive,inactive,inactive,inactive,inactive,inactive,–,–,–,–
NS(=O)(=O)c1ccccc1Cl,inactive,inactive,inactive,inactive,inactive,inactive,–,–,–,–
O=C(O)CCCc1ccccc1,inactive,inactive,inactive,inactive,inactive,inactive,–,–,–,–
CCCN(CCC)CCc1cccc2c1CC(=O)N2,inactive,inactive,inactive,inactive,inactive,inactive,–,–,–,–
FC(F)OC(Cl)C(F)(F)F (centres undefined),inactive,inactive,inactive,inactive,inactive,inactive,–,–,–,–
COC(=O)c1ccc(C)cc1C1=NC(C)(C(C)C)C(=O)N1 (centres undefined),inactive,inactive,inactive,inactive,inactive,inactive,–,–,–,–
CCCCCCCCCCCCN(CCCCCCCCCCCC)CCCCCCCCCCCC,inactive,inactive,inactive,inactive,inactive,inactive,–,–,–,–
CCCCCCCCS(=O)(=O)Cl,inactive,inactive,inactive,inactive,inactive,inactive,–,–,–,–
O=c1[nH]c(=O)n([C@H]2C[C@H](O)[C@@H](CO)O2)cc1I,inactive,inactive,inactive,inactive,inactive,inactive,–,–,–,–
COC(C)(C)CCCC(C)CC=O (centres undefined),inactive,inactive,inactive,inactive,inactive,inactive,–,–,–,–
CN(C(=O)c1c(O)c2ccccc2n(C)c1=O)c1ccccc1,inactive,inactive,inactive,inactive,inactive,inactive,–,–,–,–
O=C(O)CNC(=O)c1ccc([N+](=O)[O-])cc1,inactive,inactive,inactive,inactive,inactive,inactive,–,–,–,–
CC(=O)N(CC(O)CO)c1c(I)c(C(=O)NCCO)c(I)c(C(=O)NCC(O)CO)c1I (centres undefined),inactive,inactive,inactive,–,inactive,inactive,–,–,–,–
CC(C)(C)c1ccc(O)c(O)c1,70.9 µM (active) and 56.1 µM (active),56.3 µM (active) and 24.3 µM (active),inactive,inactive,inactive,inactive and 12.6 µM (active),–,–,–,–
CN(C)CCCN1c2ccccc2CCc2ccc(Cl)cc21,10.6 µM (active) and 10.9 µM (active),13.3 µM (active) and 17.2 µM (active),inactive,inactive,54.5 µM (active),inactive,–,–,–,–
COC(=O)c1c(Cl)c(Cl)c(C(=O)OC)c(Cl)c1Cl,inactive,–,inactive,inactive,inactive,inactive,inactive,inactive,inactive,–
CCCCOCCOCCOCc1cc2c(cc1CCC)OCO2,inactive,–,inactive,inactive,inactive,inactive,–,–,–,–
O=S(O)CO,inactive,–,inactive,inactive,inactive,inactive,inactive,26.6 µM (active),inactive,inactive
Nc1c[n+](N2CCOCC2)no1,inactive,–,inactive,–,inactive,inactive,inactive,inactive,inactive,inactive

Compound,Potency [1],Potency [2],outcome [3],outcome [4],Potency [5],Potency (Aromatase (Homo sapiens)),Potency [6],Potency [7],outcome [8],outcome [9]
NC(=O)c1ccc([N+](=O)[O-])cc1,inactive,inactive,inactive,inactive,inactive,inactive,–,–,–,–
CCCN1CCCC[C@H]1C(=O)Nc1c(C)cccc1C,inactive,inactive,inactive,inactive,inactive,inactive,–,–,–,–
CCc1ccc(O)c(OC)c1,inactive,inactive,inactive,inactive,inactive,inactive,–,–,–,–
C=CCCCCCCCCC=O,inactive,–,inactive,inactive,inactive,inactive,inactive,inactive,inactive,–
O=C(O)CN(CCOCCOCCN(CC(=O)O)CC(=O)O)CC(=O)O,inactive,inactive,inactive,inactive,inactive,inactive,–,–,–,–
COC(=O)[C@@H](N)Cc1ccc(O)c(O)c1,21.1 µM (active),23.7 µM (active),inactive,inactive,–,inactive,–,–,–,–
CCOC(=O)c1c(C)n(C)c2ccc(O)cc12,inactive,inactive,inactive,inactive,inactive,inactive,–,–,–,–
CN1CCN(c2cc3c(cc2F)c(=O)c(C(=O)O)cn3-c2ccc(F)cc2)CC1,inactive,inactive,inactive,inactive,inactive,inactive,–,–,–,–
Cn1c(N)c(N=O)c(=O)n(C)c1=O,inactive,inactive,inactive,inactive,inactive,inactive,–,–,–,–
CCOc1ccc(C(=O)OCCN(CC)CC)cc1,inactive,inactive,inactive,inactive,inactive,inactive,–,–,–,–
OC[C@]1(O)OC[C@@H](O)[C@H](O)[C@@H]1O,inactive,inactive,inactive,inactive,inactive,inactive,–,–,–,–
CCCC(=O)O[C@]1(C(=O)CO)CC[C@H]2[C@@H]3CCC4=CC(=O)CC[C@]4(C)[C@H]3[C@@H](O)C[C@@]21C,inactive,inactive,inactive,inactive,inactive,inactive,–,–,–,–
C=CCOCC(CC)(CO)COCC=C,inactive,inactive,inactive,–,inactive,–,–,–,–,–
NC(CSCC(=O)O)C(=O)O (centres undefined),inactive,–,inactive,inactive,inactive,inactive,inactive,inactive,inactive,inactive
Brc1c(NC2=NCCN2)ccc2nccnc12,inactive,inactive,inactive,inactive,inactive,inactive,–,–,–,–
CN1CC(=O)NC1=N,inactive,inactive,inactive,inactive,inactive,inactive,–,–,–,–
COc1ccc2c(c1)c(CC(=O)OCC(=O)O)c(C)n2C(=O)c1ccc(Cl)cc1,inactive,inactive,inactive,inactive,–,inactive,–,–,–,–
C[N+](C)(C)CCCCCC[N+](C)(C)C,inactive,inactive,inactive,inactive,–,inactive,–,–,–,–
Nc1c2c(nc3ccccc13)CCCC2O (centres undefined),–,–,–,inactive,inactive,–,inactive,inactive,inactive,inactive
